# Experimental data as given in PubChem BioAssay AID651903 (Broad Institute, 2012).
# About 1,100 (5%) of roughly 22,000 compounds were called active. What follows is part of a selection rich in actives, with near analogues and random picks from the rest. Unmarked numbers belong to inactive results. Rule as the data show it: active = activity score above about 55%; inconclusive = no clear call, values can overlap the other calls; inactive = below that.
# Assay: inhibitors of intracellular Trypanosoma cruzi, primary screen, cell-based, plate reader, single point, set 2 (AID 651903);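 also: parasites and compound incubated about four days before reading; 0% = median of neutral control wells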
# Conditions: intracellular Trypanosoma cruzi in host cells, at 5.01 µM, active compounds read high
row,SMILES,activity score (inhibition)
1,C[C@H]1CN([C@@H](C)CO)C(=O)Cc2cc(NC(=O)Nc3ccccc3)ccc2O[C@H]1CN(C)Cc1ccncc1,6.16%
2,C[C@H]1CN([C@@H](C)CO)C(=O)CCCn2nncc2CO[C@H]1CN(C)Cc1cccc(C(=O)O)c1,-16.6%
3,C[C@@H]1CCCCO[C@H](CN(C)C(=O)c2ccccc2)[C@@H](C)CN([C@H](C)CO)C(=O)c2cc(NC(=O)c3ccccc3)ccc2O1,-16.9%
4,C[C@H](CO)N1C[C@H](C)[C@H](CN(C)C(=O)Nc2ccc(F)cc2)Oc2ncc(-c3cc4ccccc4o3)cc2C1=O,78.2% (active)
5,C[C@@H]1CN([C@H](C)CO)C(=O)c2cccc(NC(=O)CCCCCC(=O)Nc3ccccc3N)c2O[C@H]1CN(C)CC1CCCCC1,62.4% (active)
6,C[C@@H]1CN([C@H](C)CO)C(=O)Cc2cc(NC(=O)c3ccncc3)ccc2O[C@H]1CN(C)Cc1ccc(-c2ccccc2)cc1,57.2% (active)
7,C[C@H](CO)N1C[C@H](C)[C@H](CN(C)C(=O)NC2CCCC2)Oc2ncc(-c3ccc(F)cc3)cc2C1=O,6.58%
8,Cc1ccc(S(=O)(=O)Nc2ccc3c(c2)CC(=O)N([C@@H](C)CO)C[C@H](C)[C@H](CN(C)Cc2ccccc2)O3)cc1,12.2%
9,Cc1ccc(CN(C)C[C@@H]2OCc3cnnn3CCCC(=O)N([C@@H](C)CO)C[C@H]2C)cc1,-0.307%
10,C[C@@H]1CN([C@@H](C)CO)C(=O)c2cc(NC(=O)c3ccncc3)ccc2O[C@@H]1CN(C)S(C)(=O)=O,-8.16%
11,CC(C)NC(=O)N(C)C[C@H]1Oc2ccc(NS(C)(=O)=O)cc2CC(=O)N([C@@H](C)CO)C[C@H]1C,-20.6%
12,C[C@H]1CN([C@@H](C)CO)C(=O)c2cccc(NS(=O)(=O)c3ccccc3)c2O[C@@H]1CN(C)S(=O)(=O)c1cn(C)cn1,-19.1%
13,C[C@@H]1CN([C@H](C)CO)C(=O)c2cccc(NC(=O)c3cnccn3)c2O[C@@H]1CN(C)Cc1ccc(C(=O)Nc2ccccc2N)cc1,67.2% (active)
14,COc1cccc(-c2cnc3c(c2)C(=O)N([C@H](C)CO)C[C@H](C)[C@H](CN(C)C(=O)NC(C)C)O3)c1,3.35%
15,C[C@@H]1CN([C@@H](C)CO)C(=O)c2cc(NC(=O)Nc3ccccc3)ccc2O[C@H]1CN(C)C(=O)Nc1ccc(F)cc1,-1.8%
16,Cc1noc(C)c1NC(=O)Nc1ccc2c(c1)C(=O)N([C@@H](C)CO)C[C@H](C)[C@H](CN(C)CC1CCCCC1)O2,7.21%
17,C[C@@H]1CN([C@@H](C)CO)C(=O)c2cc(NC(=O)c3ccncc3)ccc2O[C@@H]1CN(C)Cc1ccncc1,-7.68%
18,C[C@H]1CN([C@@H](C)CO)C(=O)Cc2cc(NC(=O)Cc3ccccc3)ccc2O[C@@H]1CN(C)Cc1ccc(Cl)c(Cl)c1,41.9%
19,C[C@H](CO)N1C[C@H](C)[C@@H](CN(C)S(=O)(=O)c2ccc(F)cc2)Oc2c(NC(=O)Nc3ccccc3)cccc2C1=O,14.1%
20,CCCC(O)C#Cc1cnc2c(c1)C(=O)N([C@H](C)CO)C[C@H](C)[C@H](CN(C)Cc1ccc(F)cc1)O2 (stereo partly specified),18.5%
21,C[C@H]1CN([C@@H](C)CO)C(=O)Cc2cc(NS(=O)(=O)c3ccccc3)ccc2O[C@H]1CN(C)Cc1ccc(C(=O)Nc2ccccc2N)cc1,69.5% (active)
22,C[C@@H]1CN([C@@H](C)CO)C(=O)c2cc(NS(=O)(=O)c3ccccc3)ccc2O[C@@H]1CN(C)Cc1ccc(C(=O)Nc2ccccc2N)cc1,34.8%
23,Cc1noc(C)c1NC(=O)Nc1ccc2c(c1)CC(=O)N([C@@H](C)CO)C[C@H](C)[C@@H](CN(C)CC1CCCCC1)O2,4.18%
24,COc1ccc(NC(=O)Nc2cccc3c2O[C@H](CN(C)S(=O)(=O)c2cn(C)cn2)[C@H](C)CN([C@@H](C)CO)C3=O)cc1,-20.8%
25,COc1ccc(CN(C)C[C@H]2Oc3c(NC(=O)Nc4ccccc4)cccc3C(=O)N([C@@H](C)CO)C[C@@H]2C)cc1,6.85%
26,CC(C)NC(=O)Nc1ccc2c(c1)C(=O)N([C@H](C)CO)C[C@H](C)[C@@H](CN(C)Cc1ccc(C(F)(F)F)cc1)OCCCC[C@@H](C)O2,-27.7%
27,C[C@@H]1CN([C@@H](C)CO)C(=O)c2cccc(NC(=O)Nc3cccc4ccccc34)c2O[C@H]1CN(C)S(=O)(=O)c1ccccc1,-9.51%
28,Cc1ccc(S(=O)(=O)Nc2ccc3c(c2)CC(=O)N([C@@H](C)CO)C[C@H](C)[C@H](CN(C)Cc2ccc(C(=O)Nc4ccccc4N)cc2)O3)cc1,66.2% (active)
29,C[C@@H]1CN([C@H](C)CO)C(=O)c2cc(NC(=O)c3ccncc3)ccc2O[C@H]1CN(C)C(=O)Nc1ccc(C(F)(F)F)cc1,1.32%
